Pf growth 96h: inhibits malaria parasite growth, 96 h; P. falciparum luciferase reporter growth, 96 h; Potency, µM (top dose mostly 28.7 µM), most hits filed as inhibitors; actives 6.9% (n = 320,000); AID 504834
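Two-generation exposure (96 h) targets delayed-death phenotype. Reporter parasites carrying integrated firefly luciferase, in red cells at 2% hematocrit and 0.05% parasitemia final, kept at 37 C, 5% CO2; luminescence loss indicates inhibition.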
AMA1-RON2 inh: AMA1-RON2 (P. falciparum) interaction inhibition | AID 720542 | Potency, µM (highest dose often 58.2 µM), most hits filed as inhibitors | actives 0.2% (n = 360,000) | AlphaScreen AMA1-biotinylated RON2 peptide binding; also: nearly all actives have a fitted effect of over 45% in size
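AMA1 (3D7) with his tag at 25 nM final met compounds first, then biotinylated RON2 peptide at 25 nM; detection used donor plus acceptor beads, 10 µg/mL apiece, read by AlphaScreen after 30 min at room temperature.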
SARS PLpro yeast: inhibitors of SARS-CoV papain-like protease in yeast; actives 0.19% (n = 330,000); AID 485353; Potency, µM (highest dose often 32.9 µM), most hits filed as activators; S. cerevisiae expressing SARS-CoV PLpro, growth rescue; calls by dose curve; also: nearly all actives have a fitted effect of over 55% in size
Pf growth 48h: P. falciparum growth inhibition at 48 hours (one generation); P. falciparum luciferase growth in erythrocytes, 48 h; Potency, µM (titrated, usually from 28.7 µM), most hits filed as inhibitors; actives 5.9% (n = 310,000)
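Luciferase-expressing P. falciparum in infected erythrocytes (2% hematocrit, 0.1% parasitemia final) in RPMI 1640/0.5% Albumax were exposed to compound for 48 hours at 37 C, 5% CO2; growth read as luminescence.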
Numbers stand for hits; 0 = inactive; ? = inconclusive; - = no result given; [ ] = dose if it differs, or a comment. Compounds with a hit are over-represented: about 9.4% of the library has one in this group of screens. Unless noted, calls follow the shape of the dose curve; as a rule, active = well fitted curve in the direction sought with a large enough effect; inconclusive = small, poorly fitted or top-dose-only effect, or another doubt; inactive = no such curve, though single readings can be large; an effect the other way counts as inactive or inconclusive.

SMILES	Pf growth 96h	AMA1-RON2 inh	SARS PLpro yeast	Pf growth 48h
O=C(CSCc1ccc([N+](=O)[O-])cc1)Nc1ccc(S(=O)(=O)N2CCCCCC2)cc1	10.4µM	0	0	?
CCOC(=O)c1ccccc1O	0	-	-	0
C[C@H](OC(=O)c1[nH]cnc1C(=O)N1CCN(C(=O)OC(C)(C)C)CC1)c1ccccc1	-	0	0	-
CC1(C)CC(=O)C(C=Nc2ccc(O)c(N=CC3=C(O)CC(C)(C)CC3=O)c2)=C(O)C1	?	0	0	10.4µM
CCOC(=O)c1ccc2[nH]cc(C(C)=O)c(=O)c2c1	0	0	0	4.7µM
Cc1cccc(C)c1N(CC(=O)Nc1cc(Cl)ccc1Oc1ccccc1)S(C)(=O)=O	?	0	0	10µM
Cc1ccc(S(=O)(=O)NCCN2CCNC2=O)cc1	0	0	0	0
Cn1c(Cc2ccccc2)[n+](C)c2ccccc21	?	0	0	?
COc1ccccc1NC(=O)C(CC(C)C)NC(=O)C1CCCCC1 (centres undefined)	8.3µM	0	0	-
CN(C)S(=O)(=O)c1ccc2c(c1)C(=NNC(N)=O)c1cc(S(=O)(=O)N(C)C)ccc1-2	0	0	0	0
Cc1ccc(S(=O)(=O)N(C)C)cc1NC(=O)c1cc(-c2ccco2)nc2ccccc12	0	0	0	0
C=CCn1c(C)c(/C=C/c2cc[n+](C)cc2)c2ccccc21	0	0	0	0.738µM
COc1cc(OC)cc(C(=O)Nc2cccc(NC(=O)c3cccs3)c2)c1	-	0	-	-
CC1(c2ccc(OCC#N)cc2)C=C(c2ccc(OCC#N)cc2)n2nc(C(F)(F)F)nc2N1 (centres undefined)	7.38µM	0	0	9.28µM
CCOc1ccc(Cc2nccc3cc(OCC)c(OCC)cc23)cc1OCC	4.1µM	-	-	?
CCCCCCn1cc(C(=O)O)c(=O)c2ccccc21	0[5.75 µM]	0	0	?
COCCCn1cc(CN2CC(N3CCN(CCO)CC3)CS2(=O)=O)nn1 (centres undefined)	-	0	-	-
CCN(CC(=O)NCc1ccc(Cl)cc1)CC(=O)NC1(C#N)CCCC1	0	0	0	0
Cn1cc(CNC(=O)c2sc3cccc(Cl)c3c2Cl)cn1	0	0	0	0

Compound activity as filed in PubChem.
